The list is not random: actives were taken first. Their share in the collection is about 4.9%.
HSF-1 act – increases HSF-1 driven luciferase reporter signal | NIH3T3-HGL HSF-1 luciferase reporter, MG132, 8 h; 100% = twice DMSO control signal | activation, % at 9 µM | hit rate 1.7% among 300,000;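 active = mean replicate activation of at least 50% with a set share of replicates each reaching 50%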;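 note: 0% = median of the neutral control wells and 100% = twice that signal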
dFosB activator – activators of mouse delta FosB homodimer. P13346. purified delta FosB, TAMRA-CDK5 oligo fluorescence polarization; percent of positive-control signal above neutral wells. activation, % at 25 µM. hit rate 0.99% among 340,000. AID 493131;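 active = mean activation above about 17%, with every replicate also reaching it, limit read from the data, passing the limit was not always enough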
Target sequence (P13346 whole entry, looked up): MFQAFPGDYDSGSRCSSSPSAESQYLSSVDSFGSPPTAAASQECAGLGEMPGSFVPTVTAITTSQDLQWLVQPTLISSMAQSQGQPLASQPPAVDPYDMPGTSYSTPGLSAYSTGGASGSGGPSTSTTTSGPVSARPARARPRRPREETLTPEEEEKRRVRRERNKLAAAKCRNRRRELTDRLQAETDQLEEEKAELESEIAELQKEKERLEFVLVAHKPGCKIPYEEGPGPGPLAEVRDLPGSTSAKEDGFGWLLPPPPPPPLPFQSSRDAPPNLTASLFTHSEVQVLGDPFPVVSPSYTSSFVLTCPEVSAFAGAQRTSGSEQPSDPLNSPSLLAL
MPTP inh – permeability transition pore inhibition; isolated mouse mitochondria, Ca2+ swelling absorbance, 30 min; inhibition, % at 10 µM; hit rate 1.4% among 360,000;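 active = inhibition of 50% or more, scaled per plate between neutral and stimulator controls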;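 note: 0% = DMSO wells given calcium and 100% = 1 mM EGTA wells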
HSF1 inhib – HSF1 inhibition; NIH3T3-HGL HSE-luciferase, MG132-induced, luminescence 8 h; active compounds read low; activity change, negative = inhibition, % at 7.5 µM (by protocol); hit rate 0.77% among 300,000; AID 2098;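 active = more than half of replicate wells show activity change below -50%, luminescence cut by over half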;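 note: luciferase reports HSF-1 transcriptional activity via heat shock element; 0% = median of DMSO wells and -100% = zero luminescence signal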
Platelet DG rel – modulates dense granule release in human platelets; human platelet-rich plasma, SFLLRN dense granule ATP release, luminescence; hit rate 0.22% among 300,000; inhibition, %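 (compounds screened at 7.5 µM in platelet-rich plasma)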;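 active = mean replicate score, as percent of positive control, at or above 50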
HSP90 inh – blocks HSP90-mediated luciferase refolding in reticulocyte lysate | Rabbit reticulocyte lysate, luciferase refolding luminescence, 3 h | inhibition, % at 5.6 µM | hit rate 0.91% among 290,000 | AID 1789;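 active = inhibition above the screen-wide mean plus 3 SD, computed separately per campaign, cut at about 16% in these data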;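 note: 0% = DMSO wells and 100% = 60 µM geldanamycin wells; inhibitors lower the luminescence because luciferase stays unfolded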
MPTP counter – membrane potential counter-screen of mitochondrial pore inhibitors. shares compounds with MPTP inh. isolated mitochondria, Rhodamine 123 fluorescence. inhibition, % at 10 µM. hit rate 78% among 5,000. AID 624504; in the data active = inhibition above about 22%;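 note: 0% = DMSO vehicle and 100% = positive control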
MPTP abs DR – MPTP inhibition, dose response swelling confirmation. shares compounds with MPTP inh. isolated mitochondria swelling, absorbance. IC50, µM. hit rate 58% among 780; in the data active = IC50 below about 20 µM
MPTP counter DR – MPTP inhibitor counter-screen activity, dose response | shares compounds with MPTP inh | isolated mitochondria counterscreen, fluorescence read-out | IC50, µM | hit rate 49% among 780 | AID 651564; in the data active = IC50 below about 80 µM
Active calls of the source: *; i = inactive; ? = inconclusive; . = not tested or not shown; ! = not confirmed by another sample.

SMILES | HSF-1 act | dFosB activator | MPTP inh | HSF1 inhib | Platelet DG rel | HSP90 inh | MPTP counter | others
CCOC(=O)c1sc(NC(=O)CSc2n[nH]c(-c3ccccc3)n2)c(C#N)c1C | -59 | -25 | 100* | ? | -8 | 2 | 71*
COC(=O)C(NC(=O)c1ccc(F)cc1)(Nc1ncc(S(=O)(=O)c2ccc([N+](=O)[O-])cc2)s1)C(F)(F)F (stereo unspecified) | 10 | -7 | 90* | 4 | 6 | 2 | 88*
Cc1cc(C)nc(SCC(=O)N2CCc3ccccc32)n1 | 22 | -2 | 0 | 13 | 0 | -1 | .
COc1ccc(-c2nc(-c3cccs3)c(-c3cccs3)[nH]2)cc1OC | 12 | -10 | -2 | 13 | -2 | 0 | .
CCN(Cc1ccccc1)CC(O)COC(c1ccc(OC)cc1)c1ccc(OC)cc1 (stereo unspecified) | 11 | -16 | 79* | -1 | -4 | 0 | 0 | MPTP abs DR=>100;MPTP counter DR=54*
O=S(=O)(Nc1nc2ccccc2nc1Nc1ccc2c(c1)OCO2)c1ccc(F)cc1 | -9 | -5 | 51* | -8 | 1 | 2 | 4 | MPTP abs DR=4.1*;MPTP counter DR=<2.5*
CN(C)/C=N/NC(=O)c1ccc(Cl)cc1 | 3 | -7 | -2 | -3 | -5 | 0 | .
N#Cc1nnn(-c2ccc(Cl)cc2)c1N | 16 | -8 | -2 | -6 | 0 | -2 | .
COc1cc(C(=O)Nn2c(C)nc3ccccc3c2=O)cc(OC)c1OC | -18 | -4 | 2 | -3 | -7 | 6 | .
Cc1cc2nc(CCN(C(=S)NCC(C)C)C3CCCC3)[nH]c2cc1C | 13 | -7 | 85* | 14 | 5 | 2 | 84*
Cn1cc(Cl)c(C(=O)N/N=C/c2ccc(OS(=O)(=O)c3ccccc3)cc2)n1 | -7 | -13 | 2 | -1 | -2 | -3 | .
O=C(NN=Cc1ccc(O)cc1O)c1ccccc1NS(=O)(=O)c1cccs1 | . | -3 | 5 | . | . | . | .
Cc1ccc(OCC(O)CNCc2ccc(F)cc2)cc1 (stereo unspecified) | 11 | -1 | 85* | 10 | -3 | -1 | -9 | MPTP abs DR=9.2*;MPTP counter DR=>80
CCOc1ccc(OCCC(=O)N(CC)CC(=O)Nc2ccccc2OC)cc1 | . | -12 | -1 | . | . | . | .
Cn1c(=O)c(C(=O)Nc2ncccc2O)c(O)c2ccccc21 | 21 | ? | 74* | 6 | -1 | 4 | -8 | MPTP abs DR=>100;MPTP counter DR=>80
CC(C)CCCCCCNC(=S)Nc1ccc(S(=O)(=O)N2CCOCC2)cc1 | 6 | 0 | 84* | -5 | -5 | 1 | 83*
COc1ccccc1NC(=O)Cc1csc(NC(=S)Nc2ccccc2)n1 | -11 | ? | 79* | 2 | 2 | 0 | 71*
Cc1ccc(Cl)cc1-c1cc(C(=O)NCc2cc(C(F)(F)F)cc(C(F)(F)F)c2)[nH]n1 | . | . | 96* | . | . | . | 83*
COc1ccc(C(=O)CSc2nnc(Cn3cnc4ccccc43)o2)cc1 | 4 | 0 | 84* | -4 | -4 | 5 | 66*
Cc1csc2c(N3CCN(S(=O)(=O)c4ccc(Cl)cc4)CC3)ncnc12 | 10 | -1 | 67* | 5 | 17 | 1 | 21*
Cc1ccc(-c2nn[nH]n2)cc1 | ? | -2 | 0 | 3 | -1 | 2 | .
CSc1cccc(NC(=O)/C=C/c2ccco2)c1 | 35 | -12 | 0 | 23 | 1 | 0 | .
C/C(=N\NC(=O)c1ccc(Br)cc1)C1C(=O)c2ccccc2C1=O | -2 | 0 | 74* | 9 | 15 | -1 | 79*
CCCCNC(=S)Nc1ccc([N+](=O)[O-])cc1 | 17 | 6 | 95* | 2 | 5 | -4 | 89*
CC(=O)NC1=C(N(C)C2CCS(=O)(=O)C2)C(=O)c2ccccc2C1=O (stereo unspecified) | 13 | 4 | 3 | -1 | -3 | 0 | .
SMILES | HSF-1 act | dFosB activator | MPTP inh | HSF1 inhib | Platelet DG rel | HSP90 inh | MPTP counter | others
O=[N+]([O-])c1ccc(O)c(/C=N/NC(=S)Nc2ccc(Cl)cc2Cl)c1 | -29 | 5 | 96* | -20 | -1 | 3 | 47*
CCOC(=O)COc1ccc2nsnc2c1 | -8 | -3 | -2 | 8 | 3 | 2 | .
CCC(C)Sc1cc(-c2nc3ccc(C)cn3c2NCc2ccccc2)ccc1OC (stereo unspecified) | -6 | -9 | 54*! | 4 | -3 | . | 105*
Cc1ccc(NC(=O)Nc2nnc(Cc3ccc([N+](=O)[O-])cc3)s2)cc1C | -13 | -7 | 86* | -21 | -14 | -3 | 63*
O=C1NC[C@H](CCCCN2C[C@H](Cc3ccc(O)cc3)N(CCc3ccccc3)C(=O)C2=O)N(CCC2CCCCC2)C1=O | . | . | -3 | . | . | . | .
Cc1ccc(N/N=C(\C#N)C(=N)N2CCCCCC2)cc1 | 48 | -2 | 0 | 25 | 25 | 5 | .
Cc1ccc(OC/C(O)=C(\C#N)c2nc3ccccc3s2)cc1 | 13 | 1 | 73* | 1 | -10 | -6 | 43*
C/C(=N\N=C(c1ccccc1)c1ccccc1)c1ccco1 | 5 | 8 | 93* | 1 | -1 | 5 | -3
COc1ccc(CCNC(=O)c2nnn(-c3ccccc3OC)c2N)cc1OC | -7 | 5 | -2 | 2 | 2 | 6 | .
Cc1ccc(SCCOCCN2CCOCC2)cc1 | -3 | -4 | 0 | -4 | -3 | -2 | .
Fc1ccc(NC(=S)Nc2cc(Cl)ccc2Cl)cc1 | 77* | -2 | 58* | 43 | -6 | 1 | 78*
CCN(c1ccccc1)S(=O)(=O)c1ccc(Cl)c(NC(=O)Nc2ccc(Cl)cc2C#N)c1 | 21 | -4 | 3 | 18 | 20 | -8 | .
COc1ccc(C(c2c(C)n(C)n(-c3ccccc3)c2=O)c2c(C)n(C)n(-c3ccccc3)c2=O)cc1OC | 28 | 5 | 0 | 7 | 3 | 1 | .
COc1ccc(CNC(=O)N2[C@H]3CC[C@@H]2C=C(c2ccc(F)cc2OCc2ccccc2)C3)cc1OC | . | . | -2 | . | . | . | .
CN(C)C(CNC(=O)c1cc(S(=O)(=O)N(C)Cc2ccccc2)ccc1Cl)c1ccco1 (stereo unspecified) | -7 | -5 | 68* | -5 | 15 | . | 70*
Cc1nnc(N/N=C/c2ccc([N+](=O)[O-])cc2)n1N | 39 | -3 | 2 | 20 | -4 | 0 | .
CC1=NN(c2nc(-c3ccc(Cl)cc3)cs2)C(=O)C1 | 0 | -8 | 60* | 0 | -10 | 0 | 17 | MPTP abs DR=13*;MPTP counter DR=<2.5*
O=C(Nc1cccc(C(F)(F)F)c1)OCCN1CCN(Cc2ccccc2)CCC1=O | 12 | -12 | 98* | 3 | 0 | -2 | 90*
CN1CCN(/N=C/c2ccc(N(c3ccccc3)c3ccccc3)cc2)CC1 | 6 | -36 | 81* | 5 | 3 | -2 | -15

High-throughput results deposited in PubChem by several laboratories.
